The source made the active and inactive calls.
How the values were obtained:
[1] = E. coli DRC41 culture turbidity changes, primary screen, E. coli filamentation inducer project, strain DRC41, OD650, 48 h (AID 1152);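 also: E. coli MC1000 strain DRC41 lacking acrAB efflux pump and sulA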; details: E. coli DRC41 (acrAB sulA), higher = more signal, called active from +8 up or from −8 down
[2] = small-molecule binders of probe aLefty1, primary screen, biochemical, small-molecule microarray, 635/667 nm fluorescence (AID 1153); details: higher = more signal;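 also: score merges spot fluorescence with signal-to-noise ratio from the scanned slide images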
[3] = PSAC antagonists in infected red cells, primary screen, cell-based, P. falciparum Indochina, OD700, 1 h (AID 1154); details: P. falciparum Indochina infected RBC osmotic lysis, higher = more signal, called active from +8 up or from −8 down
[4] = PSAC antagonists in infected red cells, primary screen, cell-based, P. falciparum Indochina, OD700, 2 h (AID 1155);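 also: lysis reports solute entry through the parasite surface anion channel PSAC; channel blockers reduce lysis of infected cells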; details: P. falciparum Indochina infected erythrocytes, osmotic lysis OD700; higher = more signal, called active from +8 up or from −8 down
[5] = osmotic lysis modulators in infected erythrocytes, primary screen, PSAC antagonist project, cell-based, P. falciparum Indochina, OD700, 3 h (AID 1156); details: higher = more signal, called active from +8 up or from −8 down
[6] = PSAC antagonists in infected red cells, primary screen, cell-based, P. falciparum Indochina, OD700, 18 h (AID 1157); details: P. falciparum Indochina infected erythrocytes, osmotic lysis OD700, 18 h; higher = more signal, called active from +8 up or from −8 down
[7] = modulators of S6 phosphorylation in cells, primary screen, cell-based, A549, cytoblot, luminescence, serum-stimulated (AID 1158); details: A549 phospho-S6 cytoblot, 5 h, higher = more signal;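 also: serum-stimulated A549 lung adenocarcinoma cells; signal is phosphorylated S6 detected by cytoblot immunostaining with HRP secondary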
[8] = biological target: NADPH oxidase 2 (Homo sapiens) (UniProt P04839); experiment: NOX2-dependent H2O2 signal modulators, primary screen, NOX inhibitor project, cell-based, HEK293-NOX2, PMA-stimulated, Amplex Red fluorescence (AID 1159); details: 45 min, higher = more signal, called active from +8 up or from −8 down; also: test concentration not given here
NADPH oxidase 2 (Homo sapiens), sequence (P04839 whole entry, looked up): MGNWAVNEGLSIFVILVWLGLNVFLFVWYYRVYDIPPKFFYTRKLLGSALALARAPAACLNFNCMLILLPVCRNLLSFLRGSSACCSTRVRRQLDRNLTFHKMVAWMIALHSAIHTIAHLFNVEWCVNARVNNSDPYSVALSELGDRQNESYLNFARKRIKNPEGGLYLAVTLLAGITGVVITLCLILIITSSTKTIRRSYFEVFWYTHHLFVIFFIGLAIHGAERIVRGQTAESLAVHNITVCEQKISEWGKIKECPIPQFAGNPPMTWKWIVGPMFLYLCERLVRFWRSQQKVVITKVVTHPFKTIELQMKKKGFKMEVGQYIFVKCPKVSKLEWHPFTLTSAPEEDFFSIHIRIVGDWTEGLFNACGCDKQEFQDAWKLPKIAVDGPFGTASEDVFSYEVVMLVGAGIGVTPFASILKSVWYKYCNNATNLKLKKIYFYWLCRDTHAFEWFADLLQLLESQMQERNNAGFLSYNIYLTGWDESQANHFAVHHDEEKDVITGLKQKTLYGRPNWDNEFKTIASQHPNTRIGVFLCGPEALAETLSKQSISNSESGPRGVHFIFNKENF

[9] = biological target: NADPH oxidase 4 (Homo sapiens) (UniProt Q9NPH5); experiment: NOX4-dependent H2O2 signal modulators, primary screen, NOX inhibitor project, cell-based, HEK293-NOX4, tetracycline-induced, Amplex Red fluorescence (AID 1160); details: 45 min, higher = more signal, called active from +8 up or from −8 down
NADPH oxidase 4 (Homo sapiens), sequence (Q9NPH5 whole entry, looked up): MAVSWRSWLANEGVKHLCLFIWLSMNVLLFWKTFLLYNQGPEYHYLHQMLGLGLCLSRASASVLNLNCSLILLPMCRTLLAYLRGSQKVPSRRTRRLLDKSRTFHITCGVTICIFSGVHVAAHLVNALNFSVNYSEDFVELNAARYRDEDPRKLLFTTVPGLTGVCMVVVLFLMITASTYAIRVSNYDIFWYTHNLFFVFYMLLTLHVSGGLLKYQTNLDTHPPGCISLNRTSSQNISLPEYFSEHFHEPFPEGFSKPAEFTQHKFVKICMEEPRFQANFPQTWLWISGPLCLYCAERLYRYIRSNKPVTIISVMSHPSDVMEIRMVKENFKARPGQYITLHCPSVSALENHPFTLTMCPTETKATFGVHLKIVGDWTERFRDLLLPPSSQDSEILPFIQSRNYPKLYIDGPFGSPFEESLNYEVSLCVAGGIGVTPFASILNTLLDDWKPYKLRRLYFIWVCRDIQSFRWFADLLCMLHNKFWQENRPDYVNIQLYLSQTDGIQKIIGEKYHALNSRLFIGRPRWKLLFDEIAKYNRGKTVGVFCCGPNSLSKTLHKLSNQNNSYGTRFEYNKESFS

[10] = biological target: NADPH oxidase 5 (Homo sapiens) (UniProt Q96PH1); experiment: NOX5-dependent H2O2 signal modulators, primary screen, NOX inhibitor project, cell-based, HEK293-NOX5, Amplex Red fluorescence (AID 1161); details: HEK293-NOX5, ionomycin, 45 min, higher = more signal
NADPH oxidase 5 (Homo sapiens), sequence (Q96PH1 whole entry, looked up): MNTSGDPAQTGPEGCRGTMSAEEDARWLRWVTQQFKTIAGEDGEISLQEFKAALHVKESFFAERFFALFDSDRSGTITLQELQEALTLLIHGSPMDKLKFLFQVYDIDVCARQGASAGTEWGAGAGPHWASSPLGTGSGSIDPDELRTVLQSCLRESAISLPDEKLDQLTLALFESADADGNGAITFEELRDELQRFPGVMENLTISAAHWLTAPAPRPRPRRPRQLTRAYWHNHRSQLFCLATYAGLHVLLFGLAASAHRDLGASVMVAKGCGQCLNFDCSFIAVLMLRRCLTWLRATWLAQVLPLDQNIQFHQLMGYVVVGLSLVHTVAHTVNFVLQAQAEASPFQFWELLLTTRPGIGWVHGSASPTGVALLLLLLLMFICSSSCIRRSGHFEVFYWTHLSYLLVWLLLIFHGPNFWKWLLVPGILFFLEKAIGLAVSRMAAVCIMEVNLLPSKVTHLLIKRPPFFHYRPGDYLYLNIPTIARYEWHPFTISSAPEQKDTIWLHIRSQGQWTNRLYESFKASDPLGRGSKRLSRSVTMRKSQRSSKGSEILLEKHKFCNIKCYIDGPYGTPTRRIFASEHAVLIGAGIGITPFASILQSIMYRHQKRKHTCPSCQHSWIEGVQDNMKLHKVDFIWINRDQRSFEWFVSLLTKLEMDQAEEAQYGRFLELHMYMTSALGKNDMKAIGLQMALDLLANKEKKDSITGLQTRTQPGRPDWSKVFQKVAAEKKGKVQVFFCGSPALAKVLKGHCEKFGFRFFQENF

[11] = A549 cell viability effects, profiling panel, calcein-AM fluorescence, 48 h, basal (AID 1162); details: higher = more signal; also: test concentration not given here
[12] = adipocyte viability effects, profiling panel, cell-based, 3T3-L1 adipocytes, calcein-AM fluorescence, 48 h, basal (AID 1163); details: 3T3-L1 adipocytes viability, higher = more signal; also: test concentration not given here
[13] = HepG2 cell viability effects, profiling panel, calcein-AM fluorescence, 48 h, basal (AID 1164); details: higher = more signal; also: test concentration not given here
[14] = MM1S cell viability effects, profiling panel, calcein-AM fluorescence, 48 h, basal (AID 1165); details: higher = more signal;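 also: viability of MM1S multiple myeloma cells under basal unstimulated conditions; test concentration not given here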
[15] = basal RPMI8226 viability, no added stimulus, profiling panel, cell-based, calcein-AM fluorescence, 48 h, PK04 Diversity Set (AID 1166); details: RPMI8226 myeloma viability, higher = more signal;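 also: cells grown under basal conditions without added stimulus; test concentration not given here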
[16] = basal HepG2 mitochondrial membrane potential changes, profiling panel, cell-based, JC-1 fluorescence, 24 h, 100 nL compound (AID 1167); details: higher = more signal; also: test concentration not given here
[17] = basal 3T3-L1 adipocyte mitochondrial potential changes, profiling panel, cell-based, JC-1 fluorescence, 3T3-L1 adipocytes, 24 h, 100 nL compound (AID 1168); details: JC-1 mitochondrial fluorescence, higher = more signal, called active from +8 up or from −8 down; also: test concentration not given here
[18] = basal RPMI8226 mitochondrial membrane potential changes, profiling panel, cell-based, JC-1 fluorescence, 24 h, 100 nL compound (AID 1169); details: RPMI8226 myeloma, JC-1 mitochondrial potential fluorescence, higher = more signal; also: test concentration not given here
[19] = basal MM1S mitochondrial membrane potential changes, profiling panel, cell-based, JC-1 fluorescence, 24 h, 100 nL compound (AID 1170); details: higher = more signal; also: test concentration not given here
[20] = A549 lung cancer cell viability effects, profiling panel, resazurin fluorescence, 24 h, PK04 Diversity Set (AID 1171); details: higher = more signal, called active from +8 up or from −8 down; also: test concentration not given here

| Compound | z-score [1] | composite z-score [2] | z-score [3] | z-score [4] | z-score [5] | z-score [6] | z-score [7] | z-score [8] | z-score [9] | z-score [10] | z-score [11] | z-score [12] | z-score [13] | z-score [14] | z-score [15] | z-score [16] | z-score [17] | z-score [18] | z-score [19] | z-score [20] |
| --- | --- | --- | --- | --- | --- | --- | --- | --- | --- | --- | --- | --- | --- | --- | --- | --- | --- | --- | --- | --- |
| COCCOC(=O)N1C(=O)[C@@]2(c3cc(C#CC4=CCCCC4)ccc31)[C@H](C(=O)N1CCc3cc(OC)c(OC)cc3C1)[C@H]1C(=O)O[C@H](c3ccccc3)[C@H](c3ccccc3)N1[C@@H]2c1ccc(OCCO)cc1 | -0.332 (inactive) | 0.0752 | 3.71 (inactive) | 1.19 (inactive) | -0.129 (inactive) | 0.801 (inactive) | 0.261 | 1.77 (inactive) | 1.18 (inactive) | 0.669 | -0.989 | 0.847 | -1.2 | -1.84 | -0.691 | -0.207 | 1.22 (inactive) | -0.621 | -0.968 | 0.531 (inactive) |
| COc1ccc(CCNC(=O)[C@@H]2c3ccccc3C(=O)N(C3Cc4ccccc4C3)[C@H]2c2ccc(CO)cc2)cc1 | -0.483 (inactive) | -0.0544 | 6.43 (inactive) | 0.65 (inactive) | 0.474 (inactive) | 0.183 (inactive) | -0.484 | -3.31 (inactive) | -0.185 (inactive) | -3.47 | 0.595 | 0.0644 | 0.0079 | -0.532 | -0.0245 | 1.6 | 0.00592 (inactive) | -0.78 | -0.0799 | 1.39 (inactive) |
| CC(C)(C)C(=O)N[C@@H](c1ccc(Cl)cc1)[C@]1(C)C[C@H]1C1CCCCC1 | -0.913 (inactive) | 1.06 | 0.671 (inactive) | 0.418 (inactive) | 0.0711 (inactive) | 0.887 (inactive) | -0.191 | -0.0125 (inactive) | -1.05 (inactive) | -0.0713 | -1.07 | 0.459 | -0.492 | -1.22 | -1.43 | 4.37 | -0.594 (inactive) | -0.533 | 0.162 | -0.466 (inactive) |
| CCOC(=O)C[C@H]1[C@H](OC(=O)c2cc3ccccc3oc2=O)[C@@H](NC(=O)Cc2ccc(OC)cc2)c2cc(OCCCO)ccc2N1C(=O)c1ccccc1 | 0.386 (inactive) | 0.0942 | 0.743 (inactive) | -1.44 (inactive) | 0.776 (inactive) | -2.76 (inactive) | 1.03 | -0.569 (inactive) | -0.523 (inactive) | -0.286 | -0.172 | 2.17 | -0.56 | -0.0168 | -0.606 | -0.412 | -0.111 (inactive) | -0.135 | -0.244 | -0.714 (inactive) |
| O=C1NC(=O)C2C1C=CC(C(O)c1cccc3ccccc13)N2Nc1ccccn1 (stereo not given) | -0.0275 (inactive) | 0.137 | 1.06 (inactive) | 0.344 (inactive) | 0.274 (inactive) | 0.899 (inactive) | -0.562 | -1.2 (inactive) | -2.83 (inactive) | -2.36 | 0.428 | -0.608 | -0.32 | 0.002 | -0.0565 | 0.15 | -0.0987 (inactive) | -0.216 | -0.184 | -0.721 (inactive) |
| COCCOC(=O)N1C(=O)[C@@]2(c3cc(C#CC4=CCCCC4)ccc31)[C@H](C(=O)Nc1nc3ccccc3s1)[C@H]1C(=O)O[C@H](c3ccccc3)[C@H](c3ccccc3)N1[C@@H]2c1ccc(OCCO)cc1 | -1.56 (inactive) | -0.333 | 2.63 (inactive) | 1.23 (inactive) | -0.218 (inactive) | 1.59 (inactive) | -0.145 | 1.01 (inactive) | 0.101 (inactive) | 0.468 | -0.104 | 0.747 | 0.185 | -0.953 | -0.856 | -2.95 | 0.662 (inactive) | -0.583 | -1.12 | -0.309 (inactive) |
| CC(C)(C)OC(=O)CC[C@@]1(C(N)=O)N=C(c2ccc(OCCCO)cc2)O[C@@H]1c1ccccc1 | -0.795 (inactive) | 0.345 | 5.46 (inactive) | 0.431 (inactive) | 0.726 (inactive) | 0.299 (inactive) | -0.0683 | -0.414 (inactive) | 0.492 (inactive) | -0.0961 | 0.298 | -0.0721 | 0.105 | 0.0092 | 0.658 | -0.318 | -0.191 (inactive) | 0.919 | -0.0322 | 0.293 (inactive) |
| CN(C)CCCNC(=O)[C@@]1(C)c2ccccc2C(=O)N(Cc2cc(F)cc(C(F)(F)F)c2)[C@H]1c1ccc(CO)cc1 | -0.0995 (inactive) | 0.0391 | 2.41 (inactive) | 0.159 (inactive) | 1.32 (inactive) | -0.0617 (inactive) | -0.0103 | -0.655 (inactive) | 0.835 (inactive) | 0.463 | 1.04 | -0.0121 | -0.746 | -1.29 | -0.167 | 0.845 | 0.235 (inactive) | 0.521 | -0.496 | 0.896 (inactive) |

Source: PubChem BioAssay
